Measurements: the supplement of paper PMC6522484
± gives the standard deviation of the averaged measurements.

Columns and labels:
DLD1 [1] = assay: cell viability (CellTiter-Glo) relative to plate median (fraction of plate median); higher = more viable cells; conditions: 5 µM; treatment time 24 h; reporter: 7TFP
How it was run: (§1)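 Library compounds were added at a final concentration of 5 µM for 24 h to colorectal cancer cells stably transduced with a lentiviral TCF/Wnt firefly luciferase reporter. Reported values are firefly luciferase or CellTiterGlo luminescence, normalised per well to the plate median. Each value averages two independent replicates.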

HCT116 = assay: as above; conditions: 5 µM; treatment time 24 h; reporter: TCF4/Wnt
How it was run: as §1

SW480 [2] = assay: as above; conditions: 5 µM; treatment time 24 h; reporter: 7TFP
How it was run: as §1

DLD1 [3] = assay: TCF/Wnt firefly luciferase reporter signal relative to plate median (fraction of plate median); higher = higher Wnt reporter signal; conditions: 5 µM; treatment time 24 h; reporter: 7TFP
How it was run: as §1

SW480 [4] = assay: as above; conditions: 5 µM; treatment time 24 h; reporter: 7TFP
How it was run: as §1

| SMILES | cell viability (DLD1 [1]) | cell viability (HCT116) | cell viability (SW480 [2]) | TCF/Wnt firefly luciferase reporter signal (DLD1 [3]) | TCF/Wnt firefly luciferase reporter signal (SW480 [4]) |
| --- | --- | --- | --- | --- | --- |
| CCN[C@@H]1C[C@H](N)[C@@H](O[C@H]2OC(CN)=CC[C@H]2N)[C@H](O)[C@H]1O[C@H]1OC[C@](C)(O)[C@H](NC)[C@H]1O | 0.992 ± 0.026 | 0.903 ± 0.052 | 0.978 ± 0.025 | 0.906 ± 0.15 | 0.953 ± 0.021 |
| C/C=C/CCC(=O)c1c(C)c(O)c(O)c(C)c1O [Sohirnone C] | 1.11 ± 0.05 | 0.995 ± 0.035 | 1.05 ± 0.057 | 1.07 ± 0.014 | 1.08 ± 0.071 |
| Nc1ccc(S(=O)(=O)Nc2nccs2)cc1 | 1.01 ± 0.031 | 0.911 ± 0.028 | 1.065 ± 0.0071 | 0.999 ± 0.072 | 1.055 ± 0.0071 |
| CN(C)C(=O)Nc1ccc(Cl)c(Cl)c1 | 0.959 ± 0.035 | 0.989 ± 0.016 | 0.966 ± 0.042 | 1.14 ± 0.099 | 1.15 ± 0.078 |
| CC1(C)[C@@H](O)CC[C@]2(C)[C@H]3C(=O)C=C4[C@@H]5C[C@@](C)(C(=O)O)CC[C@]5(C)CC[C@@]4(C)[C@]3(C)CC[C@@H]12 | 1.01 ± 0.059 | 1.03 ± 0.098 | 1.05 ± 0.057 | 1.04 ± 0.22 | 1.12 ± 0.13 |
| Cc1cc2cc3c(C)cc(=O)oc3c(C)c2o1 | 1.07 ± 0.021 | 0.954 ± 0.034 | 1 ± 0.022 | 1.14 ± 0.11 | 0.895 ± 0.037 |
| NC(=O)NO | 1.06 ± 0.09 | 1.05 ± 0.042 | 1.09 ± 0.028 | 1.03 ± 0.11 | 1.03 ± 0.12 |
| CCCCCC/C=C\CCCCCCCc1cccc(O)c1C(=O)O | 1.05 ± 0.14 | 1.08 ± 0.028 | 1.05 ± 0.042 | 0.985 ± 0.14 | 0.996 ± 0.021 |
| COc1cc(C(=O)NCc2ccc(OCCN(C)C)cc2)cc(OC)c1OC | 0.99 ± 0.057 | 1 ± 0.13 | 0.996 ± 0.077 | 0.871 ± 0.12 | 0.851 ± 0.06 |
| COc1c(N2C[C@@H]3CCCN[C@@H]3C2)c(F)cc2c(=O)c(C(=O)O)cn(C3CC3)c12 | 0.861 ± 0.14 | 1.02 | 1.02 ± 0.069 | 1.1 ± 0.042 | 1 ± 0.013 |
| CC(=O)OC(C)(C)[C@@H]1Cc2cc3ccc(=O)oc3cc2O1 | 1.06 ± 0.014 | 1.1 ± 0.014 | 1.03 ± 0.062 | 0.896 ± 0.039 | 0.944 ± 0.077 |
| COc1cc(C)c(C(=O)Oc2cc(C)c(C(=O)O)c(O)c2C)c(O)c1C=O | 1.06 ± 0.014 | 0.9725 ± 0.0021 | 1.03 ± 0.014 | 1.06 ± 0.078 | 1.12 ± 0.085 |
| CC(C)C1=C2[C@H]3CCC4[C@@H]5[C@H](O[C@@H]6OC[C@@H](O)[C@H](O[C@@H]4O)C65O)[C@]3(C)CC[C@@]2(C)CC1 (stereo not given in full) | 0.915 ± 0.067 | 0.862 ± 0.11 | 0.938 ± 0.011 | 0.873 ± 0.014 | 0.968 ± 0.045 |
